Test results from PubChem BioAssay AID1893 (NMMLSC, 2009).
Screen size: about 5,900 compounds; about 120 (2%) were called active. A selection follows. Values without a mark were called inactive. Cut-off read from the data, not from the text of the source: active = percent response mostly above about 71% (no sharp cut-off); inactive = mostly below about 38%.

Test system: MEKK2 (MAP3K2) mutant PB1 domain binding MEK5, human
Test: mutant MEKK2 PB1-MEK5 binding signal retest – biochemical, single concentration, multiplex bead flow cytometry, confirmation (AID 1893);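 note: higher means compound restores mutant binding toward wildtype level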
Settings: Alexa488-MEK5 binding to MEKK2 mutant, at 10 µM, hits give high values

SMILES	percent response
O=C(O)C1CCN(c2ccc([N+](=O)[O-])cc2[N+](=O)[O-])CC1	6%
COC(=O)c1c(NC(=O)COc2ccc(Cl)cc2Cl)sc2c1CC(C)(C)NC2(C)C	36%
CCCCCCCCCCOC(=O)Cn1c(COc2ccc(C)cc2)[n+](C)c2ccccc21	74% (active)
CC(C)(C)NC(=O)Cn1cnc([N+](=O)[O-])n1	-7%
Cc1ccccc1CCN(CC(=O)NC1CCCCC1)C(=O)c1csnn1	-24%
COc1cccc(CNCCc2c[nH]c3ccccc23)c1OCc1ccccc1F	9%
COc1cccc(OC)c1C(=O)Nc1ccc(Cc2ccncc2)cc1	-2%
COc1ccccc1N=C(C)C1=C(O)COC1=O	7%
CCO[C@H]1OC(C(=O)N2CCOCC2)=C[C@@H](c2ccc3c(c2)OCO3)[C@@H]1CCCO	4%
COCCN1C=C2C(=O)C(C)(OC(=O)C3CCCC3)C(=O)C=C2C=C1c1ccsc1 (stereo not drawn)	-2%
COc1ccccc1OCCNCC(O)COc1cccc2[nH]c3ccccc3c12 (stereo not drawn)	34%
Cc1ccc(S(=O)(=O)/N=S(\C)C(C)C)cc1 (stereo not drawn)	-3%
Cn1c(=NC(=O)CSCC(=O)N2CCCCC2)sc2ccccc21	8%
Cc1nn(-c2ccccc2)c(NC(=O)c2cccs2)c(-c2ccc(Cl)cc2)c1=O	-4%
Cc1cccc(OCCNC(=O)CSc2ccc(C(F)(F)F)cc2[N+](=O)[O-])c1	2%
COc1cc(C)nc(N2CCCC(C(=O)NCC(C)C)C2)n1 (stereo not drawn)	-2%
O=C(Nc1cccnc1)c1cc(Cl)ccc1Cl	3%
O=C(OCc1cc(Cl)ccc1OC(F)F)c1cccnc1	-8%
c1ccc2c(c1)C(=NC1CCCCC1)NC2=NC1CCCCC1	18%
COc1ccc(CCNC(=O)CSc2nnc3ccc(-c4ccncc4)nn23)cc1	6%

SMILES	percent response
O=C(CCCO)N/N=C/c1cc(Br)ccc1O	-1%
C#CCOCCOCCOCCNc1nc(N2CCN(C(=O)C([C@@H](C)CC)n3cc(C(N)COC(=O)C(F)(F)F)nn3)CC2)nc(N2CCN(C(=O)[C@H](CCCCN)n3cc(C(N)CC(C)C)nn3)CC2)n1 (stereo partly drawn)	52%
O=C(c1ccco1)N1CCN(c2cccc(Cl)c2)CC1	0%
C=CCN(CC=C)S(=O)(=O)c1ccc(C(=O)Nc2sc3c(c2C(N)=O)CCCCC3)cc1	1%
CCOC(=O)c1cc2c(nc1NC(=S)Nc1ccccc1)CC(C)(CC)OC2 (stereo not drawn)	-4%
Cc1[nH]c2ccc(S(N)(=O)=O)cc2c1C	-1%
O=C(c1ccc(Br)o1)N(c1ccccn1)C1CCCCC1	3%
CCNC(=O)CSc1nc(-c2ccccc2)cs1	-1%
CCN(CC)C(=O)CC(c1ccc2c(c1)OCO2)c1c(OC)cc(OC)c2c(-c3ccccc3)cc(=O)oc12 (stereo not drawn)	-4%
O=c1c(/C=N/O)coc2ccc(Cl)cc12	-2%
COc1cccc(Nc2ncccc2C(=O)O)c1	-5%
Cn1c(C(=O)NCCCN2CCCCC2)cc2sccc21	10%
Cc1cccc(CSc2nnc(C)c(=O)n2N)c1	-2%
COc1ccc(CCn2c(NN=C3CCCC3)nc3c2c(=O)[nH]c(=O)n3C)cc1	3%
CC1(C)Cc2cccc(OCC(=O)N3CCN(c4ccc([N+](=O)[O-])cc4)CC3)c2O1	1%
CCOC(=O)c1c(NC(=O)c2ccc(S(=O)(=O)N(C)CC3CCCO3)cc2)sc2c1CC(C)(C)NC2(C)C (stereo not drawn)	7%
CNC(=O)/C(=C\C=C\c1ccccc1)NC(=O)c1ccc([N+](=O)[O-])cc1	7%
CSCC[C@H](NC(=O)CCCn1nnc2ccccc2c1=O)C(=O)O	1%
O=C(NCCN1CCOCC1)[C@H](Cc1ccccc1)N1C(=O)c2ccccc2C1=O	2%
Cc1ccc(NC(=S)N(CCCN2CCCC2)Cc2cccn2Cc2ccc(Cl)cc2)cc1	13%

SMILES	percent response
Cc1ccccc1-c1ccc(Nc2ccc(C(=O)N3CCOCC3)cc2)nn1	4%
O=C(Cc1cccc2ccccc12)Nc1ccc2oc(-c3ccccc3)nc2c1	10%
Cc1ccc(C(=O)N/C(=C/c2ccco2)C(=O)NCCc2c[nH]c3ccccc23)cc1C	-4%
COc1ccc(SC[C@H](Cc2ccccc2)N2CCN(CCc3ccccc3)CCC2=O)cc1	16%
Cc1cc(Cl)ccc1OCc1nc(-c2ccncc2)no1	-15%
COc1cc(CC(=O)N/N=C/c2ccccc2)c([N+](=O)[O-])cc1OC	4%
COC(=O)c1cc(NC(=O)c2cc(C(C)(C)C)nn2Cc2cccc(C)c2)ccc1N1CCOCC1	-5%
CCOc1nnc(C)c2c(C)n(-c3cccc(Cl)c3)nc12	-10%
COc1cccc(NC(=S)NCCCN2CCOCC2)c1	6%
Cc1cn(COC/C=C/c2ccccc2)c(=O)[nH]c1=O	2%
CCOC(=O)N1CCN(CC(=O)n2c(C)c(C)c3ccccc32)CC1	-3%
CCN(CC)CCOc1ccc2c(c1)C(=NNC(=O)c1ccccn1)c1cc(OCCN(CC)CC)ccc1-2	75% (active)
CCOc1ccc(S(=O)(=O)NCCCn2ccnc2)cc1NC(C)=O	-6%
Cc1cnc(NC(=O)Cn2cnc3c2c(=O)n(C)c(=O)n3C)s1	-16%
CN(C)c1ccc(/C=C2\NC(=S)N(Cc3ccccc3)C2=O)cc1	-10%
CCN1CCN(CCNC(=O)c2ccc(/C=C3/Sc4ccccc4N(Cc4cccc(C)c4)C3=O)cc2)CC1	79% (active)
CCN1CCN(c2ccc(S(=O)(=O)N3CCCCC3)cc2NC(=O)Cc2c(Cl)cccc2Cl)CC1	20%
Cc1cccc(/C=N/NC(=O)CNc2cccc3ccccc23)n1	5%
